Results taken from ChEMBL document CHEMBL2218924, “A broad activity screen in support of a chemogenomic map for kinase signalling research and drug discovery” (Biochem J, 2013).

Each molecule was assayed against T1, cAMP-dependent protein kinase catalytic subunit PRKX (Homo sapiens) (UniProt P51817). Conditions: at 1 µM.
T1 sequence (whole entry): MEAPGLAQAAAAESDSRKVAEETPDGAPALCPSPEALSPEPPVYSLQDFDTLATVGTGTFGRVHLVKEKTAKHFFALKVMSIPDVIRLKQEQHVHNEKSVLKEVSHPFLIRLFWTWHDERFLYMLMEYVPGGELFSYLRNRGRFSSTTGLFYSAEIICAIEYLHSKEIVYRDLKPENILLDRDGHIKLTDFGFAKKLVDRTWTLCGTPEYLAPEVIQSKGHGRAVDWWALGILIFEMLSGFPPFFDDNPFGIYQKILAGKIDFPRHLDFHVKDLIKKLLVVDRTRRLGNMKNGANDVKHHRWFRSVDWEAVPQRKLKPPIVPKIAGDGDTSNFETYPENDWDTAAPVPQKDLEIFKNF

SMILES	residual activity [%]
O=c1c(-c2ccc(F)cc2)c(-c2ccncc2)[nH]n1-c1ccc(Cl)cc1	78
Oc1cccc(-c2nc(N3CCOCC3)c3oc4ncccc4c3n2)c1	96
O=C(c1cc2cc(O)ccc2[nH]1)c1cc2cc(O)ccc2[nH]1	81
Cn1c2ccccc2c2c3c(c4c5ccccc5n(CCC#N)c4c21)CNC3=O	19
COc1ccc(COc2ccc(Cc3cnc(N)nc3N)cc2OC)cc1	98
O=C(Nc1nc2ccccc2n1CCN1CCOCC1)c1cccc([N+](=O)[O-])c1	108
N#Cc1c(NC(=O)c2cccc3ccccc23)sc2c1CCCC2	80
CN(C)S(=O)(=O)c1ccc2c(c1)/C(=C/c1cc3c([nH]1)CCCC3)C(=O)N2	95
O=S(=O)(NCCNC/C=C/c1ccc(Br)cc1)c1cccc2cnccc12	0
NC(=O)c1ccc(-c2nc(-c3ccc4c(c3)OCCO4)c(-c3ccccn3)[nH]2)cc1	82
COc1ccc(CNC(=O)Nc2ncc([N+](=O)[O-])s2)cc1	55
N#C/C(=C1/Nc2ccccc2S1)c1ccnc(NCCc2cccnc2)n1	83
CCCCc1c(-c2ccc(OC)cc2)[nH]c2nccnc12	84
CN([C@@H](Cc1ccc(OS(=O)(=O)c2cccc3cnccc23)cc1)C(=O)N1CCN(c2ccccc2)CC1)S(=O)(=O)c1cccc2cnccc12	116
O=C1Nc2ccccc2/C1=C\c1c(Cl)[nH]c2ccccc12	125
CCN(CC)CCNC(=O)c1c(C)[nH]c(/C=C2\C(=O)Nc3ccc(Cl)cc32)c1C	63
O=C1NC(=O)C(c2cn(CCCn3ccnc3)c3ccccc23)=C1Nc1ccccc1	80
O=S(=O)(c1cccc2cnccc12)N1CCCNCC1	21
COc1cc2nccc(Oc3ccc(NC(=O)Nc4cc(C)on4)c(Cl)c3)c2cc1OC	97

Each molecule was assayed against T1, cAMP-dependent protein kinase catalytic subunit PRKX (Homo sapiens). Conditions: at 10 µM.

SMILES	residual activity [%]
O=c1c(-c2ccc(F)cc2)c(-c2ccncc2)[nH]n1-c1ccc(Cl)cc1	71
Oc1cccc(-c2nc(N3CCOCC3)c3oc4ncccc4c3n2)c1	92
CCOc1nc(NC(=O)Cc2cc(OC)ccc2OC)cc(N)c1C#N	55
O=C(c1cc2cc(O)ccc2[nH]1)c1cc2cc(O)ccc2[nH]1	34
Cn1c2ccccc2c2c3c(c4c5ccccc5n(CCC#N)c4c21)CNC3=O	20
O=C(Nc1nc2ccccc2n1CCN1CCOCC1)c1cccc([N+](=O)[O-])c1	86
N#Cc1c(NC(=O)c2cccc3ccccc23)sc2c1CCCC2	84
CN(C)S(=O)(=O)c1ccc2c(c1)/C(=C/c1cc3c([nH]1)CCCC3)C(=O)N2	91
N#C/C(=C\c1ccc(O)c(O)c1)C(=O)NCc1ccccc1	70
COc1cc2c(cc1OC)-c1n[nH]c(Nc3cccc(F)c3)c1C2	101
CCN1/C(=C/C(C)=O)Sc2ccc(OC)cc21	42
O=S(=O)(NCCNC/C=C/c1ccc(Br)cc1)c1cccc2cnccc12	0
O=C(Nc1ccc(Cl)cc1)c1ccccc1NCc1ccncc1	50
NC(=O)c1ccc(-c2nc(-c3ccc4c(c3)OCCO4)c(-c3ccccn3)[nH]2)cc1	86
COc1ccc(CNC(=O)Nc2ncc([N+](=O)[O-])s2)cc1	59
N#C/C(=C1/Nc2ccccc2S1)c1ccnc(NCCc2cccnc2)n1	37
CCCCc1c(-c2ccc(OC)cc2)[nH]c2nccnc12	101
CN([C@@H](Cc1ccc(OS(=O)(=O)c2cccc3cnccc23)cc1)C(=O)N1CCN(c2ccccc2)CC1)S(=O)(=O)c1cccc2cnccc12	62
O=C1Nc2ccccc2/C1=C\c1c(Cl)[nH]c2ccccc12	79
CCN(CC)CCNC(=O)c1c(C)[nH]c(/C=C2\C(=O)Nc3ccc(Cl)cc32)c1C	37
COc1ccc2c(c1)c(C1=C(c3c[nH]c4ccccc34)C(=O)NC1=O)cn2CCCN(C)C	79
O=C1NC(=O)C(c2cn(CCCn3ccnc3)c3ccccc23)=C1Nc1ccccc1	58
O=S(=O)(c1cccc2cnccc12)N1CCCNCC1	2
COc1cc2nccc(Oc3ccc(NC(=O)Nc4cc(C)on4)c(Cl)c3)c2cc1OC	59
